# Laboratory results from article PMC5540273 (PLoS ONE, 2017).
# Test system: MTOR
# Details: concentration: 1 μM, replicates: in singlicate; n = 1
# 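Also: KINOMEscan kinase panel screen.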
row,Structure (SMILES),%Inh [%]
1,COc1ccc(Nc2nccc(N3CCC(NC(=O)C(C)c4ccc(Cl)cc4)CC3)n2)cc1 (stereo not drawn) [GSK1379812],3
2,CCc1ccc(-c2ccc3c(c2)-c2n[nH]cc2S(=O)(=O)N3C)cc1,0
3,CC(=O)c1c(C)c2cnc(Nc3ccc(N4CCNCC4)cn3)nc2n(C2CCCC2)c1=O,55
4,Cn1cncc1C(=O)NC1CCN(c2ccnc(Nc3ccc(F)cc3)n2)C1 (stereo not drawn) [GSK1379717],0
5,CNc1cc(-c2ccc3c(N)n[nH]c3c2)nc(N)n1 [GSK2224810],0
6,CN1c2ccc(-c3ccc(C(N)=O)cc3)cc2-c2[nH]ncc2S1(=O)=O,14
7,COc1ccc(-c2coc3ccc(-c4nnc(C)o4)cc23)cc1,5
8,Cc1ccc(NC(=O)Nc2ccccc2F)cc1-c1ccc(C(=O)Nc2ccncc2)cc1 [GSK1398477],11
9,O=C(Nc1n[nH]c2nc(-c3ccco3)c(Br)cc12)C1CCN(Cc2ccccc2)C1.O=C(O)[C@H](O)[C@@H](O)C(=O)O (stereo not drawn) [SB-742034],0
10,FC(F)(F)c1ccccc1-c1cc(-c2c[nH]nc2-c2ccccn2)ccn1 [GW679396],0
11,COc1nccc(-c2c(-c3ccc(F)cc3)ncn2CCCN2CCOCC2)n1 [SB-282852],0
12,COc1cccc(CNC(=O)NC2CCN(c3ccnc(Nc4ccc(F)cc4)n3)C2)c1 (stereo not drawn) [GSK1379723],15
13,COC(=O)C(NC(=O)NC1CCN(c2ccnc(Nc3ccc(F)cc3)n2)C1)c1ccccc1 (stereo not drawn) [GSK1379712],31
14,CNCc1ccc2nc(NC(=O)c3ccc(C(C)(C)C)cc3)cn2c1,2
15,Cc1ccc(NC(=O)Nc2ccc(Cl)cc2)cc1-c1ccc(C(=O)Nc2ccncc2)cc1 [GSK1398472],18
16,Cn1cncc1-c1cc2c(Nc3ccc(OCc4ccccc4)cc3)ncnc2cn1 [GW281179],3
17,Fc1ccc(-c2nc3n(c2-c2ccncc2)CCS3)cc1 [GI98581],12
18,COc1ccc(CSc2nnc(-c3ccc4ncsc4c3)o2)cc1C(F)(F)F,8

row,Structure (SMILES),%Inh [%]
1,Cc1ccc(NC(=O)Nc2ccccc2)cc1-c1ccc(C(=O)Nc2ccncc2)cc1 [GSK1398471],0
2,COc1ccc2cc(-c3nc(-c4ccccc4C(C)C)[nH]c3-c3ccncc3)ccc2c1 [SB-660566],31
3,O=C1NC(=O)C(c2ccc(Cl)cc2)=C1Nc1cccc(Cl)c1 [SB-317651],8
4,CC(C)c1cc(-c2ccc3c(N)n[nH]c3c2)nc(N)n1 [GSK2250882],11
5,Cc1c(Cn2c3ccccc3n3c(=O)cc(N4CCOCC4)nc23)cccc1C(F)(F)F [GSK2306394],3
6,COC(=O)C(Cc1ccccc1)NC(=O)NC1CCN(c2ccnc(Nc3ccc(F)cc3)n2)C1 (stereo not drawn) [GSK1379714],33
7,CS(=O)(=O)Cc1ccc(Nc2nccc(-c3c(-c4cccc(NC(=O)C5CCCCC5)c4)nn4ncccc34)n2)cc1 [GSK350559],18
8,Nc1nccc(-c2c(-c3ccc(F)cc3)ncn2C2CCN(Cc3ccccc3)CC2)n1 [SB-219980],23
9,CC(C)c1ccc(O)cc1Nc1ccnc2ccc(C(F)(F)F)cc12 [GW482059],6
10,CNc1nc(-c2ccc3c(N)n[nH]c3c2)cc(N2C[C@@H](C(=O)NC3CCCCC3)OC[C@H]2C)n1 [GSK2375584],0
11,CCn1c(-c2ccccc2)nc2cnccc21 [SB-733416],31
12,CCCCc1nn2ncccc2c1-c1ccnc(NC2CC2)n1 [GW684374],5
13,Nc1cccc(-c2ccc3c(N)n[nH]c3c2)n1 [GSK2192730],15
14,CS(=O)(=O)CCNCc1nc(-c2ccc3ncnc(Nc4ccc(OCc5ccccc5)c(Cl)c4)c3c2)cs1.Cl [GW582764],8
15,COc1cccc(NC(=O)Nc2ccc(C)c(-c3ccc(C(=O)Nc4ccncc4)cc3)c2)c1 [GSK1398474],0
16,CC[C@@H]1CO[C@H](C(=O)Nc2ccccc2)CN1c1cc(-c2ccc3c(N)n[nH]c3c2)nc(NC)n1 [GSK2376236],9
17,COc1ccc(CSc2nnc(-c3ccc4nccn4c3)o2)cc1C(F)(F)F,0
18,Nc1ncnc2occ(-c3ccc4c(c3)CCN4C(=O)Cc3cc(F)ccc3F)c12 [GSK2645446],3

# Test system: MUSK
# Details: concentration: 1 μM, replicates: in singlicate; n = 1
row,Structure (SMILES),%Inh [%]
1,COc1ccc(Nc2nccc(N3CCC(NC(=O)C(C)c4ccc(Cl)cc4)CC3)n2)cc1 (stereo not drawn) [GSK1379812],0
2,CCc1ccc(-c2ccc3c(c2)-c2n[nH]cc2S(=O)(=O)N3C)cc1,0
3,CC(=O)c1c(C)c2cnc(Nc3ccc(N4CCNCC4)cn3)nc2n(C2CCCC2)c1=O,8
4,Cn1cncc1C(=O)NC1CCN(c2ccnc(Nc3ccc(F)cc3)n2)C1 (stereo not drawn) [GSK1379717],0
5,CNc1cc(-c2ccc3c(N)n[nH]c3c2)nc(N)n1 [GSK2224810],0
6,CN1c2ccc(-c3ccc(C(N)=O)cc3)cc2-c2[nH]ncc2S1(=O)=O,0
7,COc1ccc(-c2coc3ccc(-c4nnc(C)o4)cc23)cc1,4
8,Cc1ccc(NC(=O)Nc2ccccc2F)cc1-c1ccc(C(=O)Nc2ccncc2)cc1 [GSK1398477],31
9,O=C(Nc1n[nH]c2nc(-c3ccco3)c(Br)cc12)C1CCN(Cc2ccccc2)C1.O=C(O)[C@H](O)[C@@H](O)C(=O)O (stereo not drawn) [SB-742034],0
10,FC(F)(F)c1ccccc1-c1cc(-c2c[nH]nc2-c2ccccn2)ccn1 [GW679396],0
11,COc1nccc(-c2c(-c3ccc(F)cc3)ncn2CCCN2CCOCC2)n1 [SB-282852],0
12,COc1cccc(CNC(=O)NC2CCN(c3ccnc(Nc4ccc(F)cc4)n3)C2)c1 (stereo not drawn) [GSK1379723],7
13,COC(=O)C(NC(=O)NC1CCN(c2ccnc(Nc3ccc(F)cc3)n2)C1)c1ccccc1 (stereo not drawn) [GSK1379712],12
14,CNCc1ccc2nc(NC(=O)c3ccc(C(C)(C)C)cc3)cn2c1,0
15,Cc1ccc(NC(=O)Nc2ccc(Cl)cc2)cc1-c1ccc(C(=O)Nc2ccncc2)cc1 [GSK1398472],11
16,Cn1cncc1-c1cc2c(Nc3ccc(OCc4ccccc4)cc3)ncnc2cn1 [GW281179],12
17,Fc1ccc(-c2nc3n(c2-c2ccncc2)CCS3)cc1 [GI98581],15
18,COc1ccc(CSc2nnc(-c3ccc4ncsc4c3)o2)cc1C(F)(F)F,1

row,Structure (SMILES),%Inh [%]
1,Cc1ccc(NC(=O)Nc2ccccc2)cc1-c1ccc(C(=O)Nc2ccncc2)cc1 [GSK1398471],4
2,COc1ccc2cc(-c3nc(-c4ccccc4C(C)C)[nH]c3-c3ccncc3)ccc2c1 [SB-660566],18
3,O=C1NC(=O)C(c2ccc(Cl)cc2)=C1Nc1cccc(Cl)c1 [SB-317651],7
4,CC(C)c1cc(-c2ccc3c(N)n[nH]c3c2)nc(N)n1 [GSK2250882],0
5,Cc1c(Cn2c3ccccc3n3c(=O)cc(N4CCOCC4)nc23)cccc1C(F)(F)F [GSK2306394],6
6,COC(=O)C(Cc1ccccc1)NC(=O)NC1CCN(c2ccnc(Nc3ccc(F)cc3)n2)C1 (stereo not drawn) [GSK1379714],8
7,CS(=O)(=O)Cc1ccc(Nc2nccc(-c3c(-c4cccc(NC(=O)C5CCCCC5)c4)nn4ncccc34)n2)cc1 [GSK350559],0
8,Nc1nccc(-c2c(-c3ccc(F)cc3)ncn2C2CCN(Cc3ccccc3)CC2)n1 [SB-219980],0
9,CC(C)c1ccc(O)cc1Nc1ccnc2ccc(C(F)(F)F)cc12 [GW482059],3
10,CNc1nc(-c2ccc3c(N)n[nH]c3c2)cc(N2C[C@@H](C(=O)NC3CCCCC3)OC[C@H]2C)n1 [GSK2375584],16
11,CCn1c(-c2ccccc2)nc2cnccc21 [SB-733416],16
12,CCCCc1nn2ncccc2c1-c1ccnc(NC2CC2)n1 [GW684374],19
13,Nc1cccc(-c2ccc3c(N)n[nH]c3c2)n1 [GSK2192730],4
14,CS(=O)(=O)CCNCc1nc(-c2ccc3ncnc(Nc4ccc(OCc5ccccc5)c(Cl)c4)c3c2)cs1.Cl [GW582764],0
15,COc1cccc(NC(=O)Nc2ccc(C)c(-c3ccc(C(=O)Nc4ccncc4)cc3)c2)c1 [GSK1398474],1
16,CC[C@@H]1CO[C@H](C(=O)Nc2ccccc2)CN1c1cc(-c2ccc3c(N)n[nH]c3c2)nc(NC)n1 [GSK2376236],2
17,COc1ccc(CSc2nnc(-c3ccc4nccn4c3)o2)cc1C(F)(F)F,9
18,Nc1ncnc2occ(-c3ccc4c(c3)CCN4C(=O)Cc3cc(F)ccc3F)c12 [GSK2645446],3
